JMJD2A Tudor = qHTS Assay for Inhibitors of JMJD2A-Tudor Domain; Potency, µM (doses to about 114 µM), inactives show top-dose activity change, negative = inhibition, most hits filed as inhibitors; AlphaScreen JMJD2A-Tudor / H3K4me3 peptide binding; Lysine-specific demethylase 4A (Homo sapiens), O75164; actives 4.4% (n = 390,000); also: % is scaled to controls: 0 for no effect and ±100 for the full control effect; nearly all actives have a fitted effect of over 50% in size
PLK1 PBD block = qHTS for Inhibitors of PLK1-PDB (polo-like kinase 1 - polo-box domain): Primary Screen; Serine/threonine-protein kinase PLK1 (Homo sapiens), P53350; Plk1 PBD binding of FITC phosphopeptide, fluorescence polarization; Potency, µM, for inactives: max response, negative = inhibition, most hits filed as inhibitors; actives 2.8% (n = 360,000); also: series mostly up to about 57 µM; % is scaled to controls: 0 for no effect and ±100 for the full control effect; nearly all actives have a fitted effect of over 65% in size
Target sequence (P53350 whole entry, looked up, the tested form may be a part): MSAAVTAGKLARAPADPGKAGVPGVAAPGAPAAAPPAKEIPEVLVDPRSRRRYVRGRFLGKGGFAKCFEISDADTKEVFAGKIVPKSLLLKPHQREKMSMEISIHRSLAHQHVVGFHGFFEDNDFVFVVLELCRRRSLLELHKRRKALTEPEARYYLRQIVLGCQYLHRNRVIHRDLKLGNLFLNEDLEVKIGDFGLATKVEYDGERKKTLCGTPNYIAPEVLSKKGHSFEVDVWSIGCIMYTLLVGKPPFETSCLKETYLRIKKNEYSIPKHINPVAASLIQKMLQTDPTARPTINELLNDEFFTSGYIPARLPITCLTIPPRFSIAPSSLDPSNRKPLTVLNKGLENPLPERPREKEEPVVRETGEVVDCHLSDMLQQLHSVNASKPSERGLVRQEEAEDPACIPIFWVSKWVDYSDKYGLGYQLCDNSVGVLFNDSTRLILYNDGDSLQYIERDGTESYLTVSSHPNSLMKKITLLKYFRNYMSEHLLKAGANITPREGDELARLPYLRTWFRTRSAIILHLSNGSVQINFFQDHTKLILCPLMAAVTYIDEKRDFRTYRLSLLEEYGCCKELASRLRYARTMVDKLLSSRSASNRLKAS
ALOX12 inh = Primary qHTS assay for inhibitors of human arachidonate 12S-lipoxygenase (ALOX12): Round 2 | purified 12hLO, xylenol orange hydroperoxide absorbance | Polyunsaturated fatty acid lipoxygenase ALOX12 (Homo sapiens), P18054 | Potency, µM (highest dose often 108 µM), for the others: at the highest dose activity change, negative = inhibition, most hits filed as inhibitors | actives 1.1% (n = 580,000); also: % is scaled to controls: 0 for no effect and ±100 for the full control effect
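Purified human 12hLO at 150 nM in 25 mM Hepes, 0.01% Triton X-100, pH 7.0, preincubated 15 min at room temperature with compound. Reaction started with 40 uM arachidonic acid, 30 min at room temperature. Hydroperoxide measured by Fe-xylenol orange, 573/405 nm absorbance ratio.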
HP1b binding inh = HTS for Inhibitors of HP1-beta Chromodomain Interactions with Methylated Histone Tails; actives 0.56% (n = 390,000); Potency, µM (doses to about 114 µM), without a hit: at the highest dose activity change, negative = inhibition, hits mostly inhibitors; Chromobox protein homolog 1 (Homo sapiens), P83916; AlphaScreen HP1-beta / biotin-H3K9me3 peptide binding; also: nearly all actives have a fitted effect of over 70% in size
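HP1-beta protein (50 nM final) preincubated 30 min at room temperature with biotinylated H3(1-18)K9me3 peptide (50 nM) in PBS pH 7.4, 0.01% Tween-20, then compound added for 30 min. AlphaScreen streptavidin donor/nickel chelate acceptor beads (10 ug/mL final), 30 min dark, luminescence read.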
G9a block = qHTS Assay for Inhibitors of Histone Lysine Methyltransferase G9a. Histone-lysine N-methyltransferase EHMT2 (Homo sapiens), Q96KQ7. G9a H3K9 monomethylation, AlphaScreen, 2 h. Potency, µM (highest dose often 102 µM), inactives show top-dose activity, negative = inhibition, usual class: inhibitors. actives 8.8% (n = 350,000); also: % is scaled to controls: 0 for no effect and ±100 for the full control effect; nearly all actives have a fitted effect of over 75% in size
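AlphaScreen read-out: biotin-H3K9 peptide (500 nM) methylation by 20 nM enzyme with 20 uM SAM, 2 h at room temperature after 15 min compound preincubation; anti-monomethyl H3K9 antibody plus donor/acceptor beads, 10 min dark.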
BAZ2B inh = qHTS Assay for Inhibitors of BAZ2B; AlphaScreen BAZ2B-H3K14Ac peptide displacement; Potency, µM (highest dose often 114 µM), for inactives: at the highest dose activity change, negative = inhibition, most hits filed as inhibitors; actives 4.4% (n = 360,000); also: % is scaled to controls: 0 for no effect and ±100 for the full control effect; nearly all actives have a fitted effect of over 60% in size
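AlphaScreen displacement of biotin-H3(5-23)K14Ac peptide (50 nM final) from BAZ2B (50 nM final) in PBS pH 7.4, 0.01% Tween-20; complex preformed 30 min RT, then compounds (top 110 uM) 30 min RT, beads 20 min dark.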
The depositor's hits bear a star; ? = inconclusive; . = no result shown; [ ] = another dose, or the depositor's remark. The list is not random: actives were taken first. Their share in the collection is about 9%. Calls follow the shape of the dose curve; as a rule, active = well fitted curve in the direction sought with a large enough effect; inconclusive = small, poorly fitted or top-dose-only effect, or another doubt; inactive = no such curve, though single readings can be large; an effect the other way counts as inactive or inconclusive. Potency is read from the fitted curve at half-maximal effect.

SMILES | JMJD2A Tudor | PLK1 PBD block | ALOX12 inh | HP1b binding inh | G9a block | BAZ2B inh
N#Cc1ccc(-c2ccc(OCC(O)Cn3nnc4ccccc43)cc2)cc1 (stereo not drawn) | -17% | -9% | 0%[57.4 µM] | 60% | 22%[59 µM] | 7%
O=C(CSc1nc2c(cnn2-c2ccc(F)cc2)c(=O)[nH]1)N1N=C(c2cccs2)CC1c1ccc(F)cc1 (stereo not drawn) | . | . | 4%[57.4 µM] | . | 32µM* | 1.3µM*
O=C(Nc1ccccc1)c1cccc(C(=O)Nc2ccccc2)n1 | -8% | -1% | 426% | 32% | -12%[12.7 µM] | -17%
Cc1ccc2cc3cc(C(=O)NCCCN4CCCCCC4)oc3nc2c1 | -13% | -22% | ? | 11% | 45µM* | -6%
O=C(CSc1nnc(-c2cccc(Br)c2)o1)NCC1CCCO1 (stereo not drawn) | . | -9% | -5% | . | . | .
CCC(CC)C1C(C#N)=C(N)SC(N)=C1C#N | ? | -11% | -14% | 55% | ? | -2%
Cc1cc(NC(=S)Nc2cccc3ccccc23)n[nH]1 | -23% | -26% | ? | -14% | 1.1µM* | -25%
COc1ccc(Cc2nnc(NC(=O)c3c(-c4ccccc4)noc3C)s2)cc1OC | . | . | -13% | . | 40µM* | -7%
COc1ccc(C(=O)NCc2nnc(SCC(=O)N3CCOCC3)o2)cc1OC | -5% | -12% | -12% | 47% | -50% | -2%
C=C1C(C(=O)N2CCN(C)CC2)C1C(=O)N1CCN(C)CC1 (stereo not drawn) | -1% | -9% | 12% | 27% | 10% | 19%
O=C(COC(=O)CCC(=O)c1ccc(F)cc1)NC1CCCCC1 | -4% | -5% | -4% | 10% | . | .
Cc1cccc(C(=O)n2c(=S)nc3ccccn32)c1 | -16% | 24µM* | . | -45% | 2.2µM* | 1%
C[C@H]1CN([C@@H](C)CO)C(=O)CCCn2cc(nn2)CO[C@@H]1CN(C)C(=O)Nc1cccc(C(F)(F)F)c1 | . | -5% | 12% | . | . | .
Cc1cccc(NC(=O)c2nc[nH]c2C(=O)Nc2cccc(C)c2)c1 | -10% | -2% | 12% | 31% | -23% | ?
COc1ccc(/C(C)=N/Nc2nc(C)cc(-c3ccccc3)n2)cc1 | -17% | -4% | 0% | 19% | . | .
COCCNC(=O)c1cc2sccc2n1C | -9% | -18% | -6% | 24% | 2% | -17%
COc1ccc(-c2csc(NC(=O)/C(N=Nc3ccccc3)=C(\C)O)n2)cc1 | . | . | . | . | -46% | -38%
Cc1nc(SCC(=O)N2CCN(C(=O)c3ccco3)CC2)c2c(C)c(C)sc2n1 | -24% | -9% | 0% | -9% | 12%[59 µM] | 8%
Cc1nn2c(N)csc2nc1=O | . | . | . | . | 79µM* | ?
Cc1c(S(=O)(=O)c2cccc(Cl)c2)nnn1-c1cccc(C(F)(F)F)c1 | 4% | . | -15% | 29% | 25%[59 µM] | 11%
N#CC1=C(N)NC(=S)C(C(N)=O)C1c1ccccc1F (stereo not drawn) | -29% | 19µM* | 0% | 9% | 50µM* | -15%
O=C(CSc1ccc2c(c1)OCCCO2)Nc1ccccc1 | . | . | -13% | . | . | .
COc1ccc(C(c2c(C)[nH][nH]c2=O)c2c(C)[nH][nH]c2=O)cc1Br | -20% | 24µM* | ? | 13% | ? | -6%
Cc1ccc(F)cc1S(=O)(=O)N1CCCC(Cn2c(C3CC3)nc3cccnc32)C1 (stereo not drawn) | . | . | 9% | . | . | .
CC(C)Cn1c(N)c(C(=O)COC(=O)C2CCCCC2)c(=O)n(C)c1=O | 25µM* | 24µM* | 0% | -9% | ? | 1%
SMILES | JMJD2A Tudor | PLK1 PBD block | ALOX12 inh | HP1b binding inh | G9a block | BAZ2B inh
O=C(COC(=O)c1ccc(S(=O)(=O)NCc2ccco2)cc1)Nc1ccccc1 | -6% | -7% | -13% | 15% | ? | 10%
CCN1/C(=C/c2ccc3cc(C)ccc3[n+]2CC)Sc2cc(C)ccc21 | ? | 5% | 35µM* | -32% | 22µM* | 40µM*
COc1ccc2[nH]c(C(=O)Nc3ncc(C)cc3Br)cc2c1 | -7% | -26% | ? | 0% | ? | -21%
CCCNC(=O)COC(=O)/C=C/c1ccc(C)o1 | -15% | -8% | -1% | 23% | 50µM* | -16%
Cc1noc(Cn2cc(S(=O)(=O)N(C)C)ccc2=O)n1 | . | . | 25% | . | . | .
CN(C)C(=O)C1CCC(C)(C(=O)O)C1(C)CI (stereo not drawn) | . | . | 40µM* | . | . | .
Cc1ccc(-c2nc(N)sc2C)cc1 | -16% | -7% | 2% | 7% | 50µM* | ?
C(=N\N1CCN(C2c3ccccc3-c3ccccc32)CC1)/c1cccnc1 | 56µM* | -2% | ? | ? | 40%[0.501 µM] | 40µM*
Cc1ccc(OCCNCc2ccccc2)c(C)c1 | 1µM* | -6% | ? | ? | 14µM* | ?
COc1cc(C(=O)NC(=S)Nc2ccccc2N2CCOCC2)cc(OC)c1OC | ? | -4% | . | -10% | 14µM* | 40µM*
O=C(c1ccncc1)N(c1ccc(N2CCOCC2)cc1)C(c1ccccc1)c1nc2ccccc2[nH]1 (stereo not drawn) | . | ? | 11µM* | . | . | .
COc1cc(CN2CCN(S(=O)(=O)c3ccccc3)CC2)cc(OC)c1OC | 20µM* | -4% | ? | ? | 28µM* | ?
CCOC(=O)N1CCN(S(=O)(=O)c2ccc(C(=O)Nc3sc4c(c3C(N)=O)CC(C)(C)NC4(C)C)cc2)CC1 | -21% | -3% | 12% | 23% | 50µM* | -23%
Cn1nnnc1SCC(=O)N1c2ccccc2Sc2ccc(Cl)cc21 | -20%[11.4 µM] | -21% | 0% | 38% | -22%[59 µM] | -4%
Cc1cccc(NC(=S)N2CCCCC2c2cccnc2)c1C (stereo not drawn) | -6% | -5% | -2% | -6% | -25% | -4%
CCOC(=O)CSc1nc2c(cnn2-c2ccc(F)cc2)c(=O)[nH]1 | -3% | -8% | 2% | 33% | -10% | -11%
CCOC(=O)C1(C)NC(c2ccc(OC)c(OC)c2)C2C(=O)N(c3cccc(C(C)=O)c3)C(=O)C21 (stereo not drawn) | . | 1% | 8% | . | . | .

Assay outcomes as filed in PubChem.
